tim10-1 inh = growth inhibitors of tim10-1 mutant yeast; AID 463190; 2.2% of 330,000 active; inhibition, % at 20 µM; S. cerevisiae tim10-1 ts strain growth, BacTiter-Glo, 24 h;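 active = inhibition of at least 40%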;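 also: mutant grown at 25 °C; 0% = DMSO wells with yeast and 100% = wells holding no yeast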
tim23-1 inh = tim23-1 yeast growth inhibition; inhibition, % at 20 µM; 1.3% of 330,000 active; S. cerevisiae tim23-1 growth, BacTiter-Glo luminescence, 24 h;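 active = growth inhibition of the mutant yeast at or above 50%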;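 also: temperature-sensitive mutant grown at 25 °C; plate controls were DMSO-treated mutant yeast for no effect and medium wells lacking yeast for full effect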
TIM10 inh = TIM10 yeast growth inhibition; 1.4% of 330,000 active; S. cerevisiae TIM10 strain growth, BacTiter-Glo luminescence, 24 h; inhibition, % at 10 µM; AID 463195;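 active = inhibition of 40% or more at the single tested concentration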;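 also: wild-type TIM10 isogenic control strain grown at permissive 25 °C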
V-ATPase pH = alters yeast V-ATPase proton transport; S. cerevisiae, pHLuorin cytosolic pH fluorescence; 0.37% of 350,000 active; response, % at 10 µM; in the data active = response mostly above about 7.3%, no sharp cut-off; inactive = mostly below about 5.4%; also: actives read high
PfHsp90 set2 = growth inhibition of yeast expressing Plasmodium Hsp90 | S. cerevisiae expressing PfHsp90, BacTiter-Glo ATP, 48 h; yeast lacking PDR1 and PDR3 efflux regulators | inhibition, % at 9.4 µM | 0.32% of 310,000 active | AID 504621;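 active = every replicate shows inhibition above about 80%, whatever the replicate mean, limit read from the data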;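 also: 0% = DMSO neutral controls and 100% = 20 µM radicicol positive controls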
SKKanGAS inh = inhibitors of SKKanGAS S. pyogenes growth in kanamycin (SK-promoter or general growth effect). BacTiter-Glo, 6 h. inhibition, % at 7.5 µM. 1.3% of 300,000 active. AID 1662;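 active = mean replicate score, as percent of positive control median, at least 50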;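 also: strain carries kanamycin resistance gene driven by streptokinase promoter and grows in 40 µg/ml kanamycin; loss of luminescence reflects streptokinase promoter inhibition or plain growth inhibition; 0% = median of DMSO wells and 100% = positive control at its reference dose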
tim10-1 conf = tim10-1 yeast growth inhibition, confirmed | S. cerevisiae tim10-1 ts strain growth, BacTiter-Glo, 24 h | 56% of 7,400 active | inhibition, % at 20 µM | shares compounds with tim10-1 inh;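 active = inhibition of yeast growth at or above a set limit in either of two repeat tests at 20 µM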;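 also: tim10-1 mutant grown at permissive 25 °C to find synthetic lethal compounds; 0% = DMSO yeast wells and 100% = medium wells without yeast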
tim10 confirm = confirmation of TIM10 yeast growth inhibitors; shares compounds with TIM10 inh; S. cerevisiae tim10 strain growth, BacTiter-Glo luminescence, 24 h; inhibition, % at 10 µM; 63% of 4,600 active; AID 463215;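 active = inhibition of yeast growth at or above a set limit in either of two replicates at 10 µM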;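 also: this counterscreen used the strain with wild-type TIM10; 0% = yeast with DMSO and 100% = medium wells lacking yeast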
tim23-1 conf = confirmation of tim23-1 mutant yeast growth inhibitors; inhibition, % at 20 µM; shares compounds with tim23-1 inh; S. cerevisiae tim23-1 growth, BacTiter-Glo luminescence, 24 h; 83% of 4,400 active;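 active = inhibition above about 39% in either of two replicate wells at 20 µM, limit read from the data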;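 also: temperature-sensitive tim23-1 mutant grown at 25 °C; 0% = DMSO wells with yeast and 100% = medium wells without yeast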
The depositor's hits bear a star. A selection: hits, their analogues and other compounds. The true share with any hit is near 4.6%.

How did NCCc1ccccn1 do in these assays?
tim10-1 inh: 5; tim23-1 inh: 6; TIM10 inh: 2; SKKanGAS inh: -8

How did Nc1c2c(nc3sc4c(c13)CCCC4)CCCCC2 do in these assays?
tim10-1 inh: -12; tim23-1 inh: 19; TIM10 inh: 4; V-ATPase pH: -2; PfHsp90 set2: 12; SKKanGAS inh: 0

What do the screens show for `CN1CCN2c3ccc(N)cc3CC3(C(=O)NC(=O)NC3=O)C2C1` (stereo unspecified)?
V-ATPase pH: -2; SKKanGAS inh: -15

How did Nc1c2c(nc3sc4c(c13)CCCC4)CCCC2 do in these assays?
tim10-1 inh: 24; tim23-1 inh: 49; TIM10 inh: 48*; V-ATPase pH: 2; PfHsp90 set2: 1; SKKanGAS inh: 7; tim10 confirm: 38*

Results for C=C(C)C(Cc1c(OC)ccc(C(=O)/C=C/c2ccc(O)cc2)c1O)OO (stereo unspecified) ?
tim10-1 inh: 44*; tim23-1 inh: 75*; TIM10 inh: 46*; V-ATPase pH: 6; tim10-1 conf: 65*; tim10 confirm: 69*; tim23-1 conf: 76*

Results for CC(=O)c1cccc(NC(=O)N2C[C@H]3C[C@@H](C2)c2cccc(=O)n2C3)c1 ?
tim10-1 inh: 5; tim23-1 inh: 12; TIM10 inh: -5; V-ATPase pH: 0; PfHsp90 set2: 1; SKKanGAS inh: -5

What do the screens show for `O=c1cccc2n1CC1CC2CN(c2ncnc3c2cnn3-c2ccc(Cl)cc2)C1` (stereo unspecified)?
tim10-1 inh: 40; tim23-1 inh: 35; TIM10 inh: 44*; V-ATPase pH: 0; PfHsp90 set2: -7; SKKanGAS inh: -1; tim10 confirm: 10

How did CCOC(=O)c1ccc(N2C(=O)CC(N3CCC(C#N)(c4ccccc4)CC3)C2=O)cc1 (stereo unspecified) do in these assays?
tim10-1 inh: 38; tim23-1 inh: 42; TIM10 inh: 42*; V-ATPase pH: 1; PfHsp90 set2: 12; SKKanGAS inh: 6; tim10 confirm: 33*

What do the screens show for `CCC(=NCc1ccco1)c1c(O)n(C2CCCCC2)c(=O)[nH]c1=O`?
tim10-1 inh: 34; tim23-1 inh: 42; TIM10 inh: 40*; V-ATPase pH: 7; PfHsp90 set2: 8; SKKanGAS inh: 0; tim10 confirm: 24

What do the screens show for `O=c1[nH]c(O)c(/C=C2/C=CC(c3cc(Cl)ccc3Cl)=N2)c(=O)[nH]1`?
tim10-1 inh: 32; tim23-1 inh: 54*; TIM10 inh: 52*; V-ATPase pH: -1; PfHsp90 set2: -11; SKKanGAS inh: -8; tim10 confirm: 52*; tim23-1 conf: 59*

How did NS(=O)(=O)c1ccc(N=Cc2c(O)n(C3CCCCC3)c(=O)n(C3CCCCC3)c2=O)cc1 do in these assays?
tim10-1 inh: 24; tim23-1 inh: 52*; TIM10 inh: 32; V-ATPase pH: 0; PfHsp90 set2: -6; SKKanGAS inh: 51*; tim23-1 conf: 46*

How did CC1=Nc2ccccc2/C1=C/c1c(O)[nH]c(=O)[nH]c1=O do in these assays?
tim10-1 inh: -11; tim23-1 inh: 2; TIM10 inh: 0; V-ATPase pH: -3; PfHsp90 set2: 18; SKKanGAS inh: -3

What do the screens show for `CCCCCCCCn1sccc1=O`?
tim10-1 inh: -129; tim23-1 inh: 65*; TIM10 inh: 54*; V-ATPase pH: 37*; PfHsp90 set2: active; tim10 confirm: 58*; tim23-1 conf: -92

Results for Cc1cc(C=C2C(=O)NC(=S)NC2=O)c(C)n1C1CCCC1 ?
tim10-1 inh: 38; tim23-1 inh: 55*; TIM10 inh: 46*; V-ATPase pH: 0; PfHsp90 set2: -10; SKKanGAS inh: -9; tim10 confirm: 45*; tim23-1 conf: 55*

How did CC1(C)C[C@H]2C=C(C=O)[C@]3(C=O)C[C@]3(C)[C@H]2C1 do in these assays?
tim10-1 inh: -5; tim23-1 inh: -56; TIM10 inh: 50*; V-ATPase pH: 0; SKKanGAS inh: 0; tim10 confirm: 61*

How did Cc1ccc(Cn2nc(C)c(C=O)c2Cl)cc1 do in these assays?
tim10-1 inh: 8; tim23-1 inh: 20; TIM10 inh: 9; V-ATPase pH: -1; PfHsp90 set2: -19; SKKanGAS inh: 2

What do the screens show for `CC1CCN(CCc2nc3ccccc3[nH]2)CC1`?
tim10-1 inh: 29; tim23-1 inh: 16; TIM10 inh: 3; V-ATPase pH: -2; PfHsp90 set2: -14; SKKanGAS inh: 8

How did CCn1c(O)c(C=Nc2ccc(S(N)(=O)=O)cc2)c(=O)n(CC)c1=S do in these assays?
tim10-1 inh: 10; tim23-1 inh: 10; TIM10 inh: 2; V-ATPase pH: 1; PfHsp90 set2: 5; SKKanGAS inh: -3

What do the screens show for `N#CC1(c2ccccc2)CCN(C2CC(=O)N(c3cccc(F)c3)C2=O)CC1` (stereo unspecified)?
tim10-1 inh: 6; tim23-1 inh: 13; TIM10 inh: -1; V-ATPase pH: -1; PfHsp90 set2: 5; SKKanGAS inh: 1

How did CN(C)C(=O)O/N=C(\N)COc1ccc(C(C)(C)C)cc1 do in these assays?
tim10-1 inh: 14; tim23-1 inh: 59*; TIM10 inh: 73*; V-ATPase pH: 3; PfHsp90 set2: 13; SKKanGAS inh: -15; tim10 confirm: 81*; tim23-1 conf: 54*

How did C[C@@H]1CN([C@@H](C)CO)C(=O)CCCn2nncc2CO[C@H]1CN(C)C(=O)Oc1ccccc1 do in these assays?
V-ATPase pH: -2

How did CCC(=Nc1ccc2c(c1)CCC2)c1c(O)n(-c2ccc(OC)cc2)c(=O)[nH]c1=O do in these assays?
tim10-1 inh: 11; tim23-1 inh: 9; TIM10 inh: 12; V-ATPase pH: -3; PfHsp90 set2: 10; SKKanGAS inh: 0

What do the screens show for `CCOC(=O)C(O)(c1ccc(N(C)C(=O)COc2ccccc2)cc1)C(F)(F)F` (stereo unspecified)?
tim10-1 inh: 18; tim23-1 inh: 14; TIM10 inh: -2; V-ATPase pH: 3; PfHsp90 set2: -9; SKKanGAS inh: -2

How did Cn1cnc(CCN)c1 do in these assays?
tim10-1 inh: 22; tim23-1 inh: 3; TIM10 inh: 40*; V-ATPase pH: 3; PfHsp90 set2: -18; SKKanGAS inh: -1; tim10 confirm: 23

How did O=C1CCCN1CC#CCN1CCCC1 do in these assays?
tim10-1 inh: 4; tim23-1 inh: 3; TIM10 inh: -6; V-ATPase pH: 1; PfHsp90 set2: -15; SKKanGAS inh: 2

From PubChem BioAssay
